The values below come from ChEMBL document CHEMBL1201862, “PubChem BioAssay data set” (2004).

The campaign covered roughly 350,000 compounds. About 1,200 (0.34%) were called active. Another 3% or so got no clear call; they are omitted. The rule behind the calls is not given here. This excerpt belongs to a sample that is enriched for actives.

For the test, the target named is DNA repair nuclease/redox regulator APEX1 (Homo sapiens) (UniProt P27695). Put plainly: qHTS Assay for Inhibitors of the Human Apurinic/apyrimidinic Endonuclease 1 (APE1). The test is classed as functional. On the technique in general: Quantitative high-throughput screening tests each substance at several concentrations.
Sequence of DNA repair nuclease/redox regulator APEX1 (Homo sapiens) (P27695 whole entry): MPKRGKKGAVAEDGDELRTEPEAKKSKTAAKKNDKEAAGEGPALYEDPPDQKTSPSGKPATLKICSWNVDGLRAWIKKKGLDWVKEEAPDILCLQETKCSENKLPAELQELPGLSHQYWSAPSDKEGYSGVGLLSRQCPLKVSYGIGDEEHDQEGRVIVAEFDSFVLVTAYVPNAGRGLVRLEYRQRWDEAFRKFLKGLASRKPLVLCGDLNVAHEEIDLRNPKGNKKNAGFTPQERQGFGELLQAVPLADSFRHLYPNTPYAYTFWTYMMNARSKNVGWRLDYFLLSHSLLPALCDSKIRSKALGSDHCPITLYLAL
`O=C(Cn1c(=S)[nH]c2ccccc2c1=O)N1CCN(c2ccc(F)cc2)CC1`: the Potency was 794 µM (active).
Under `CC(=O)OCC(NC(=O)C(Cc1c[nH]c2ccccc12)NC(=O)OC(C)(C)C)C1OC(n2cc(C)c(=O)[nH]c2=O)C(OC(C)=O)C1OC(C)=O` (stereo not drawn) stands “inactive”; under `O=C(O)c1cc(-c2ccc(F)cc2F)ccc1O`, “inactive”.
